Drawing on PubChem BioAssay, this text covers composite z-score for six compounds.

This experiment relates to Sonic hedgehog protein (Shh). Nature of the experiment: small-molecule binders of Shh protein, primary screen, biochemical, small-molecule microarray, 635/667 nm fluorescence (AID 1151).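 Also: Shh protein binding to compounds spotted on small-molecule microarray slides; score combines spot fluorescence intensity with signal-to-noise across triplicate slides.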 Particulars: small-molecule microarray binding, 635 nm fluorescence; higher = more signal.
Consider `O=C(NC1CC1)[C@@H]1c2ccccc2C(=O)N(Cc2ccccc2)[C@H]1c1ccc(CO)cc1`, for which the composite z-score was found to be 0.443.

`CC[C@H]1C2=C3C(CC[C@H]4C(OCc5ccc(F)cc5C(F)(F)F)OC[C@](C)([C@@H]34)N(C(=O)OC(C)(C)C)C2)C2COC(=O)OCC21` (stereo partly specified): the composite z-score is 0.0392. On to `COC(=O)[C@]1(CCS(=O)(=O)c2ccccc2)N=C(c2ccc(OCCCO)cc2)O[C@@H]1c1ccccc1CN=[N+]=[N-]`, for which the composite z-score came out at 0.738. The figure for `C=CCOC(=O)[C@@H]1[C@H]2C(=O)O[C@H](c3ccccc3)[C@H](c3ccccc3)N2[C@H](c2ccc(OCCOC(=O)[C@H]3C[C@H]4C(=O)N[C@@H](CCCCNC(C)=O)C(=O)N4[C@H]3c3cccc(OCCO)c3)cc2)[C@@]12C(=O)Nc1ccc(I)cc12` is 1.89.

`O=C1OCCC=C[C@H]2OC34C=CCN(c5ccc(Cl)cc5)C(=O)[C@H]3N(CCCCCO)C(=O)[C@@H]4C12` (stereo partly specified) gave a composite z-score of 0.58. The value for `COc1ccc(C(O)C2C=CC3C(=O)N(Cc4ccccc4)C(=O)C3N2n2cnnc2)c2ccccc12` (stereo unspecified) was -0.237.
